ROMK primary: modulates human ROMK potassium channel activity. B-score at 10 µM. actives 2% (n = 130,000). P48048. Tet-inducible ROMK, thallium flux fluorescence; actives lie on both sides;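 active = signal ratio slope over the read window, or its plate-corrected B-score, at least 3 SD from the plate mean, either direction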;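 also: B-score of the F/F0 ratio slope over 7 to 12 s after thallium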
Target sequence (P48048 whole entry, looked up): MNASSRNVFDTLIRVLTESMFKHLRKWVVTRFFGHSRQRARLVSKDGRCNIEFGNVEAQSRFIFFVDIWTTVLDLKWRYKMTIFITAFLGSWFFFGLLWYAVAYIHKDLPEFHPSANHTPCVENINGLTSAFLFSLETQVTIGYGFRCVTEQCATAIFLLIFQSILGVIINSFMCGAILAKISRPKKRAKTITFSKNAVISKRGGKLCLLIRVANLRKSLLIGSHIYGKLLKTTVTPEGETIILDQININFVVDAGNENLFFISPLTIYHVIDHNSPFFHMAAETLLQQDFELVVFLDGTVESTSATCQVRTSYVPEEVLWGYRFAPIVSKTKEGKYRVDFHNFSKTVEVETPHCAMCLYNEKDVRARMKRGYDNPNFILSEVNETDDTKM
WT yeast gro inh: growth inhibition of WT yeast, mitochondrial fusion screen. mitochondrial fusion phenotypic screen, WT strain. inhibition, % at 10 µM. actives 2.1% (n = 190,000); in the data active = inhibition above about 58%; tested in S. cerevisiae
Arbovirus inh: blocks arbovirus infection; AID 1251; inhibition, % at 10 µM; arbovirus infection cell-based antiviral screen; actives 0.37% (n = 200,000); in the data active = inhibition above about 30%
PERK inh: human PERK inhibition, primary cell-based screen; actives 0.17% (n = 220,000); CHO PERK-DD fusion, SEAP luminescence translation reporter; Q9NZJ5; inhibition, % at 5.6 µM;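 active = inhibition above the mean inhibition of all tested compounds plus 3 SD, set separately per screening campaign, cut at about 2.9% in these data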;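 also: PERK kinase domain activated by AP20187 dimerizer at 100 nM; 0% = DMSO with dimerizer and 100% = rapamycin at 8.4 µM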
ROMK hit retest: retested hit modulating human ROMK potassium channel | shares compounds with ROMK primary | ROMK thallium flux, fluorescence ratio; hits give low values | normalized thallium flux (F/F0 slope) at 10 µM | actives 54% (n = 3,000);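 active = Flux at 10 µM at least 3 SD below or above vehicle control mean in one or both replicates; inconclusive = no clear call, values can overlap the other calls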
* marks the source's active call; other numbers are inactive results; ? = inconclusive; / = no result shown. Shown are actives, neighbours in structure and some others; about 3.3% of the full set was active somewhere.

SMILES	ROMK primary	WT yeast gro inh	Arbovirus inh	PERK inh	ROMK hit retest
COc1ccc(Nc2nc(-c3cc4cccc(OC)c4oc3=O)cs2)cc1	0.233	18.7	-4.6	-0.1	/
COc1ccc(C)cc1NC(=O)CN1CCN(S(=O)(=O)c2ccc(Br)cc2)CC1	0.0516	-8.4	10.0	1.6	/
O=C(CSc1ncc(-c2ccccc2)n1C1CCCC1)N1CCc2ccccc21	-2.66*	-6.3	1.8	-0.1	?
COc1cccc(N2CC(O)=C(c3nc4ccccc4s3)C2=N)c1	3.31*	-13.2	-20.9	-0.3	?
O=[N+]([O-])c1cccc(-c2nc(-c3cccs3)c(-c3cccs3)[nH]2)c1	/	37.8	3.5	0.4	/
Cc1nn(C)c(C(=O)Sc2ccccc2)c1[N+](=O)[O-]	-1.94	/	/	0.9	/
N#Cc1c(NC(=S)NC(=O)c2ccccc2)sc2c1CCCC2	-0.102	-2.6	11.3	0.4	/
Cc1cc2nnc(SCC(=O)Nc3cccc(S(=O)(=O)N4CCOCC4)c3)n2c2ccccc12	/	-21.3	11.5	1.1	0.0821
COc1ccc(NC(=O)CSc2nnc(-c3ccco3)n2C)cc1	/	5.8	-2.7	0.0	/
Cc1cccc2sc(N(CCCN(C)C)C(=O)CCc3ccccc3)nc12	-2.09*	91.8	-35.1	-0.1	0.0638*
NNC(=O)c1ccc(COc2cccc3ccccc23)o1	/	/	/	-0.1	/
Cc1cnc2ncc3sccc3c2c1	-3.59*	-1.9	0.2	1.3	0.0586*
Cc1noc(C)c1CSc1nc2[nH]ncc2c(=O)n1-c1ccccc1	0.376	0.3	-13.7	-1.5	/
COc1cc(/C=C2/CC/C(=C/c3ccc(O)c(OC)c3)C2=O)ccc1O	/	/	/	-0.5	0.0512*
CCCCCn1c(SCCN2CCOCC2)nc2c1c(=O)[nH]c(=O)n2C	/	8.6	11.3	-0.2	/
Cc1cc2c(C)c(C)c(=O)[nH]c2cc1N	0.577	-11.6	-11.7	0.8	/
CCC(=O)N1CCc2cc(S(=O)(=O)N3CCN(c4ccccn4)CC3)ccc21	3.57*	14.3	4.7	-1.7	0.0897
Cn1c(-c2ccc3c(c2)OCO3)cnc1NCc1ccccc1	/	-10.8	-11.2	1.5	/
COc1cc(/C=C2\CC/C(=C\c3ccc(OCCO)c(OC)c3)C2=O)ccc1OCCO	-2.37*	-24.7	1.8	-0.4	?
COc1ccccc1N1CCN(C(=O)CSc2nc3ccccc3c(=O)n2CC2CCCO2)CC1 (stereo not drawn)	-1.93	-16.9	2.0	-0.7	/
CC(C)Cn1c(CN2CCCCC2C)nc2c1c(=O)n(C)c(=O)n2C (stereo not drawn)	/	-10.1	-3.9	-0.5	/
Cc1nn(C)c(C(=O)Sc2cccc(Cl)c2)c1[N+](=O)[O-]	-2.94*	/	/	2.4	0.0645*
O=[N+]([O-])c1ccc(OCC(O)CNC2CCCC2)cc1 (stereo not drawn)	/	/	/	0.3	/
Cc1ccc(-n2nc3c(c2NC(=O)c2ccc(S(=O)(=O)N4CCOCC4)cc2)CSC3)c(C)c1	/	0.6	7.0	0.2	/
Cc1ccc(C)c(-n2c3nc(=O)[nH]c(=O)c-3cc3cc([N+](=O)[O-])ccc32)c1	/	-14.6	17.6	0.5	0.0427*
SMILES	ROMK primary	WT yeast gro inh	Arbovirus inh	PERK inh	ROMK hit retest
O=C(Nc1cccnc1)c1ccc(Cl)c(S(=O)(=O)N2CCc3ccccc32)c1	-3.79*	60.0*	-24.9	1.0	0.0664*
c1cc2c3c(cccc3c1)NC1(CCCCCC1)N2	/	10.8	-11.2	1.0	/
CC(=O)c1cccc(CN2CCCC(CCC(=O)NCc3ccccc3F)C2)c1 (stereo not drawn)	0.284	6.8	-5.4	-0.4	/
COc1ccc2c(COC(=O)c3n[nH]c4ccccc34)cc(=O)oc2c1	0.52	9.3	-0.8	-1.3	/
Cn1c(=O)c2[nH]c(-c3ccccc3Cl)c(O)c2n(C)c1=O	-3.91*	1.2	2.5	0.9	0.0629*
CCOC(=O)C(=NC1CCS(=O)(=O)C1)NNc1ccccc1Cl (stereo not drawn)	/	/	/	-0.5	/
CCOC(=O)Nc1ccc(S(=O)(=O)Nc2nc(C)cc(C)n2)cc1	2.42*	-1.5	-0.2	1.4	0.0802
CCSc1nc(O)c(C2OC(=O)c3c2ccc(OC)c3OC)c(=O)n1CC (stereo not drawn)	/	-6.2	2.9	0.6	/
CCN(CC)Cc1c(O)ccc2c([N+](=O)[O-])c(C)n(-c3ccc(OC)cc3)c12	-4.79*	-1.4	16.3	-0.4	?
N/C(=N\OC(=O)C(c1ccccc1)c1ccccc1)c1ccccn1	0.465	25.8	-13.2	-0.5	/
C#CCNC(=O)C1=C[C@H](c2ccc(C(F)(F)F)cc2)C[C@H](OCCCCO)O1	/	-6.0	-0.1	0.6	/
COc1ccccc1/C=N/NC(=O)COCC(=O)N/N=C/c1ccccc1OC	-1.01	0.9	-0.6	0.1	/
COc1ccccc1/C=N/NC(=O)CC(=O)Nc1ccc(Cl)c(Cl)c1	-3.8*	7.1	-1.9	-0.4	0.0869
O=C(CCn1c(=O)sc2ccccc21)NCc1ccco1	/	2.2	4.5	0.5	/
OCCNc1nc(Nc2cccc(O)c2)nc2ccccc12	/	/	/	1.4	/
O=C(NCc1cccs1)C1CCN(c2ccc(S(=O)(=O)N3CCOCC3)cc2Cl)CC1	2.9*	-12.3	-18.1	-0.5	0.0814
CC1=CC(C)(C)N(C(=O)c2ccccc2)c2ccc(C)cc21	/	-0.9	-3.8	0.2	/
Cc1cccc(-n2c3nc(=O)[nH]c(=O)c-3cc3cc([N+](=O)[O-])ccc32)c1	-2.78*	-1.0	38.2*	1.8	0.0476*
Cc1cccc(C)c1NC(=O)COc1ccc2c(C)c(Cc3ccccc3)c(=O)oc2c1	0.0721	11.0	-7.8	0.8	/
CCOC(=O)c1c(C)oc2c1c(C=NCC1CCCO1)c(O)c1ccccc12 (stereo not drawn)	-0.0489	-8.8	-8.8	-1.1	/
O=C(C1CCN(CCCc2ccccc2)CC1)N(CCc1ccccc1)Cc1ccccc1	-5.02*	34.3	-37.5	-1.5	0.0505*
Cc1c(Cl)c(=O)n2c(=O)c(Cl)c(C)n12	-2.97	-2.5	1.1	1.7	/
CCOc1cccc(N(C(=O)Cc2cccs2)C(C(=O)NC2CCCCC2)c2cccn2C)c1 (stereo not drawn)	-4.41*	-4.2	-6.5	0.4	0.062*
O=[N+]([O-])c1ccc(CN2CCOCCOCCN(Cc3ccc([N+](=O)[O-])cc3)CCOCC2)cc1	-9.91*	3.3	3.2	-0.8	0.0116*
O=P(c1ccccc1)(c1ccccc1)c1nc(-c2ccccc2)oc1NCc1ccccc1	-1.9*	25.6	-0.2	2.4	0.0775
SMILES	ROMK primary	WT yeast gro inh	Arbovirus inh	PERK inh	ROMK hit retest
c1cncc(-c2nc(NCc3ccco3)c3ccccc3n2)c1	/	-5.9	0.8	0.1	/
Cc1cc(C(=O)COc2ccc(F)cc2Br)c(C)n1C	-1.86*	-2.6	8.5	0.9	?
CCOC(=O)C(C)Oc1cccc2c(=O)n(CC(=O)NCc3ccc(F)cc3)ccc12 (stereo not drawn)	3.63*	/	/	-0.1	0.0878
O=C(COC(=O)Cc1ccc(Cl)cc1)Nc1cc(S(=O)(=O)N2CCOCC2)ccc1N1CCCC1	-4.32*	-17.5	0.8	-0.2	0.0608*
COc1ccc(OC)c(NC(=O)CSc2nnc(CNc3ccc(C)cc3C)o2)c1	0.03	-6.2	5.2	-1.1	/
Cn1nc(C(F)(F)F)c(C#N)c1N1CCN(c2ccccc2F)CC1	-0.67	-0.4	3.0	0.3	/
Clc1ccc(CN2C3=NCCN3c3ccccc32)cc1Cl	-2.81*	12.9	-17.8	-0.9	0.0604*

From PubChem
